Bioassay records as filed in PubChem BioAssay.
Shown are actives, neighbours in structure and some others; about 9.2% of the full set was active somewhere.
NPC1 prom act – activates the NPC1 promoter; Huh7 NPC1 promoter luciferase reporter, 24 h; Potency, µM (top dose mostly 9.22 µM), for inactives: at the highest dose activation, actives largely listed as activators; 320,000 compounds, 2.4% hits; AID 485313; also: % of control where 0% means no effect; nearly all actives have a fitted effect of over 60% in size
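Huh7 reporter cells (NPC1 promoter driving luciferase) are dosed with compound for 24 h at 37 °C, 5% CO2; luciferase detection reagent is then added and luminescence measured after 10 min at ambient temperature.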
Rab9 promoter act – Rab9 promoter activation; 320,000 compounds, 2.8% hits; Potency, µM (doses to about 9.22 µM), for inactives: at the highest dose activation, negative = inhibition, hits mostly activators; Huh7 Rab9 promoter-luciferase reporter, luminescence, 24 h; also: % of control where 0% means no effect; nearly all actives have a fitted effect of over 60% in size
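Stable Rab9-luc Huh7, 1500 cells/well, 2 h settle; cmpd in DMSO, 24 h, 37 °C/5% CO2; luciferase reagent 10 min RT; luminescence.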
ELG1 genotox – inducers of genotoxicity in HEK293T ELG1-luciferase cells | HEK293T ELG1-luciferase reporter, luminescence, 16 h | Potency, µM (top dose mostly 46 µM), for inactives: at the highest dose activity change, positive = activation, most hits filed as activators | 330,000 compounds, 1.3% hits; also: % of control where 0% means no effect; nearly all actives have a fitted effect of over 60% in size
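Screening used a luciferase reporter fused to human ELG1 in HEK293T cells. Luminescence was read on a CCD plate imager after 16 hr exposure and 30 min ONE-Glo incubation.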
SMN2 splice up – enhancers of SMN2 splice variant expression. HEK293 SMN2-luciferase splicing reporter, luminescence, 30-36 h. Potency, µM (top dose mostly 46.1 µM), without a hit: top-dose activity change, positive = activation, actives largely listed as activators. 210,000 compounds, 2.8% hits; also: % of control where 0% means no effect; nearly all actives have a fitted effect of over 55% in size
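qHTS luciferase splicing reporter: luminescence rises when SMN2 exon 7 is included in transfected HEK293 cells. Compound exposure lasted 30-36 h at 37C, with 4.5 mM final sodium butyrate as control, followed by a ONE-Glo read.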
FLuc modulator – counter-screen for miR-21 project: firefly luciferase inhibitors or activators; Potency, µM (top dose mostly 57.5 µM), for inactives: at the top dose activity change, negative = inhibition, usual class: inhibitors; purified FLuc, Km substrates, luminescence inhibition; 360,000 compounds, 6.9% hits;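 also: plate controls were vehicle for no effect and reference inhibitor for full effect; nearly all actives have a fitted effect of over 55% in size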
Target sequence (P08659 whole entry, looked up): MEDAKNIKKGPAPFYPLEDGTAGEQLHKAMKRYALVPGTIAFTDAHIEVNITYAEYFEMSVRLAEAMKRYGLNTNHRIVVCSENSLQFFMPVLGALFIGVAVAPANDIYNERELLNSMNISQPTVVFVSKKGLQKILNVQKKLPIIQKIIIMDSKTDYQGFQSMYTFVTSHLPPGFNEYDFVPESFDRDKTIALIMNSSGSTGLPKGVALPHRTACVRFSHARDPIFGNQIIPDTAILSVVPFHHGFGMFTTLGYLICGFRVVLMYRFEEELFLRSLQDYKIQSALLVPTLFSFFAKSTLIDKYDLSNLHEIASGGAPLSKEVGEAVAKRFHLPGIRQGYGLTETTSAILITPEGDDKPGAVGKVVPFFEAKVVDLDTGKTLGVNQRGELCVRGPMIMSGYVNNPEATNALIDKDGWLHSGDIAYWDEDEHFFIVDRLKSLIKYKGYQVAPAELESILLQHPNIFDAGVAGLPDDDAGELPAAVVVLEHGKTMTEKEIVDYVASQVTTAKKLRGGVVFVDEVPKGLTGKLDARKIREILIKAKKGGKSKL
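Biochemical qHTS of compounds, final roughly 60 µM downward over six points, against 10 nM purified firefly luciferase using Km concentrations of substrates (10 uM D-luciferin, 10 uM ATP) in Tris acetate pH 7.5 buffer; luminescence output.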
ELG1 repair inh – inhibitors of ELG1-dependent DNA repair in HEK293T cells. HEK293T ELG1-luciferase reporter, luminescence, 16 h; DNA damage induced by 5-fluorouridine. 330,000 compounds, 2.3% hits. Potency, µM (titrated, usually from 46.1 µM), for the others: at the highest dose activity change, negative = inhibition, usual class: inhibitors; also: % is scaled to controls: 0 for no effect and ±100 for the full control effect; nearly all actives have a fitted effect of over 55% in size
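In this reporter screen, reduction of luminescence relative to DMSO vehicle indicated activity. Compounds and 5-fluorouridine were added together to 2,000 cells per well, incubated for 16 hr at 37 °C, then developed with ONE-Glo.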
The depositor's hits bear a star; ? = inconclusive; . = no result given. Calls follow the shape of the dose curve; as a rule, active = well fitted curve in the direction sought with a large enough effect; inconclusive = small, poorly fitted or top-dose-only effect, or another doubt; inactive = no such curve, though single readings can be large; an effect the other way counts as inactive or inconclusive. Potency is read from the fitted curve at half-maximal effect.

SMILES | NPC1 prom act | Rab9 promoter act | ELG1 genotox | SMN2 splice up | FLuc modulator | ELG1 repair inh
COc1ccc(/C(C)=N/NC(=O)c2ccccc2OCc2ccccc2)c(OC)c1 | ? | ? | ? | 13µM* | 19µM* | ?
O=C(Nc1nc2c(F)cccc2s1)C1CC1 | ? | ? | 10% | . | ? | ?
COc1ccc(OCC(=O)Nc2ccc(NC(=O)c3ccco3)cc2)cc1 | 14% | 24% | ? | 28µM* | 0% | ?
O=C(CCN1CCN(c2ccccc2)CC1)N/N=C/c1ccccc1OC(F)F | -7% | 0% | -4% | -9% | -1% | 12µM*
Cc1ccc(NS(=O)(=O)c2cccc(C(=O)Nc3cc(C)on3)c2)cc1 | -2% | -5% | -3% | -34% | -1% | 21µM*
O=C(Nc1cccc(-c2nc3ccccc3o2)c1)c1ccc(N2C(=O)C3C4C=CC(C4)C3C2=O)cc1 (stereo not given) | 3% | -4% | -19% | -23% | -18% | 16µM*
CCCn1c(N)c(C(=O)CSc2nnc(Cc3ccccc3)o2)c(=O)n(C)c1=O | -14% | -14% | -9% | -108% | 1% | 5.8µM*
C=CCSc1nnc2c(n1)[nH]c1c(C)cccc12 | 3.5µM* | ? | ? | -19% | 9.5µM* | ?
COc1ccc(-c2cn3cc([N+](=O)[O-])ccc3n2)cc1OC | 26% | ? | ? | ? | 15µM* | ?
Cc1cccc(C(=O)NCC(=O)OCC(=O)N(C)CC(=O)Nc2ccc(F)cc2)c1 | -1% | -3% | -1% | . | -5% | ?
COc1ccc(/C(N)=N/OC(=O)c2ccc(C)c([N+](=O)[O-])c2)cc1OC | 10% | 14% | ? | -7% | ? | ?
COc1ccc(Sc2ccc(/C=C3\C(=O)NN(c4ccccc4)C3=O)o2)cc1 | -3% | -7% | 4% | 0% | -17% | 6%
O=C(NCc1ccco1)c1cccc(NC(=O)c2ccco2)c1 | -2% | 7% | 7% | -8% | -18% | 3%
O=C(CSc1nc2cccnc2n1Cc1ccccc1)NCc1ccco1 | 3% | -1% | -4% | 19% | -3% | 4%
N/C(=N\OC(=O)c1ccccc1[N+](=O)[O-])c1ccccn1 | 1.8µM* | 1.6µM* | ? | -5% | 2.1µM* | ?
Cc1c(Cl)cccc1NC(=O)CN(C1CCCCC1)S(C)(=O)=O | 0% | -1% | 0% | . | 4% | -6%
CCOc1cccc(NC(=O)/C(C#N)=C/c2cccnc2)c1 | -6% | -1% | 0% | . | 17µM* | -3%
Cc1ccc2nc(-c3ccc4c(c3)OCCO4)cc(C(=O)O)c2c1 | 25% | 13% | ? | ? | 2.4µM* | ?
O=C(NC1CC1)c1scc2c1OCCO2 | 0% | 2% | -5% | -8% | -1% | 16µM*
CC(C)C(=O)N[C@@H]1c2ccccc2CC[C@@H]1O | . | . | 1% | . | . | 17%
CCn1nc(NC(=O)Cc2ccc(OC)cc2)c2cc3cc(C)ccc3nc21 | -5% | -3% | ? | . | ? | ?
Cc1ccnc(NC(=O)CCNC(=O)c2ccc(Cl)cc2)c1 | 4% | -3% | 11% | . | 1% | 2%
CCC(C(=O)N1CCOCC1)n1nc(C)c2sc3ccccc3c2c1=O (stereo not given) | -3% | -3% | 0% | . | 0% | 25%
Cn1ccnc1SCC(=O)c1c[nH]c2ccccc12 | 4µM* | 3.5µM* | 10µM* | 18µM* | 19µM* | ?
Cc1cccc2cc3c(NC(=O)C(C)(C)C)nn(CC(C)C)c3nc12 | 1% | -1% | -7% | . | -1% | -7%
SMILES | NPC1 prom act | Rab9 promoter act | ELG1 genotox | SMN2 splice up | FLuc modulator | ELG1 repair inh
COc1ccc(C(=O)Nc2ccc(C(=O)N3CCCCC3)cc2)cc1OC | 16% | 19% | 14% | . | 24µM* | ?
N#Cc1ccc(-n2nccc2-c2cnc3n(c2=O)CCS3)cc1 | 7% | 1% | 4% | -3% | 12% | 9%
CC(CN1CCCC1)OC(=O)c1ccc(Cl)cc1 (stereo not given) | -4% | -2% | 3% | . | 4% | 12%
Cn1nc(-c2ccccc2)nc1-c1ccccc1 | ? | ? | 12% | . | 21µM* | ?
c1ccc(-c2nc(C3CCCCC3)no2)cc1 | 12% | 7% | 21µM* | 24% | 17µM* | ?
Brc1ccc2cccnc2c1 | 0% | 1% | -1% | 0% | 1% | 0%
CCc1ccc(OCC(=O)NNC(=O)c2cc(S(=O)(=O)N(C)C)ccc2N2CCCC2)cc1 | -1% | -4% | -8% | . | -1% | -3%
Cc1ccc(Cn2c(SCc3ccc(C(=O)O)cc3)nc3cccnc32)cc1 | . | . | . | -3% | 17µM* | .
Cc1ccc(-c2nc3cc(NC(=O)C(C)C)ccc3o2)cc1C | 0.35µM* | 0.13µM* | ? | ? | 0.27µM* | ?
CS(=O)(=O)N1CCC[C@@]2(CCN(Cc3nccs3)C2)C1 | . | . | . | -19% | . | .
Cc1nn2c(NCc3ccccn3)cc(C(C)C)nc2c1-c1ccccc1 | -4% | -27% | -11% | . | -1% | ?
CCCNC(=O)N1CCN(S(C)(=O)=O)CC1 | -8% | -2% | -3% | 0% | -2% | 2%
O=C(CCc1nc2cccnc2n1-c1ccccc1)Nc1ccc(Cl)c(Cl)c1 | . | . | . | -5% | -5% | .
N#C/C(=C/c1cccs1)c1nc2ccccc2[nH]1 | ? | 2.8µM* | ? | ? | ? | ?
Cc1c(C(=O)Nn2cnnc2)oc2ccccc12 | 1% | -3% | 1% | ? | -1% | -7%
N#Cc1ccccc1OCc1nnc(-c2ccccc2Br)o1 | 2µM* | 1.4µM* | ? | . | 5.4µM* | ?
Cc1nccc(-c2ccc3c(c2)OCO3)n1 | 0% | 3% | 7% | 7% | -1% | -5%
Brc1ccc(-c2ncc3ccccn23)cc1 | 3.2µM* | 3.2µM* | ? | . | 13µM* | ?
O=C(Nc1nc(-c2ccc(S(=O)(=O)N3CCCCCC3)cc2)cs1)c1ccccc1 | -7% | -1% | -26% | -29% | 1% | 7.3µM*
